In the library only some 0.94% were active in any assay of this set; here they are far more common.
PriA SSB inh: inhibitors of Klebsiella pneumoniae PriA binding to SSB C-terminal tail, primary screen, biochemical, AlphaScreen. PriA–SSB C-terminal tail interaction (Klebsiella pneumoniae). AlphaScreen SSBct-PriA binding, biotinylated peptide. inhibition, % at 33 µM. hit rate 0.6% among 430,000. AID 1272365, 2023; in the data active = inhibition mostly above about 37%, no sharp cut-off; inactive = mostly below about 20%
MazEF act: activators of E. coli MazEF toxin-antitoxin RNase, primary screen, biochemical, fluorescence, uHTS | AID 504720, 2011 | Endoribonuclease toxin MazF (Escherichia coli (strain K12)), P0AE70 | activation, % at 20 µM | hit rate 0.32% among 350,000 | FAM/BHQ RNA-DNA oligo cleavage fluorescence, 5 h; in the data active = activation above about 50%
Target sequence (P0AE70 whole entry, looked up): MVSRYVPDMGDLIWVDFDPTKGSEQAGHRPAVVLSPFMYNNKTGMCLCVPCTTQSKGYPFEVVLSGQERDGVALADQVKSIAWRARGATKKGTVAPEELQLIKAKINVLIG
Vc quorum ag: inducers of Vibrio cholerae quorum light production without autoinducers, primary screen, BH1578 luxS cqsA deficient, single point; hit rate 0.16% among 350,000; V. cholerae BH1578 lux reporter, luminescence, 6 h; AID 588436, 2011; activation, % at 18.7 µM; in the data active = activation mostly above about 9.7%, no sharp cut-off
Mtb hypoxia rep: PubChem AID 1159583 | M. tuberculosis hypoxia-regulated fluorescent reporter, fluorescence | fluorescence inhibition, % (test concentration not listed) | hit rate 0.1% among 300,000; in the data active = fluorescence inhibition mostly above about 23%, no sharp cut-off; inactive = mostly below about 17%
Hits are given with their value; – = inactive; · = no result given; + = active, no number; ! = not active in a repeat.

SMILES | PriA SSB inh | MazEF act | Vc quorum ag | Mtb hypoxia rep
Cc1ccc(N=Cc2ccc(O)cc2O)cc1F | – | 194 | – | –
COc1ccc(NC(=S)Nc2ccc3nccnc3c2)cc1 | 77 | – | – | –
COC(=O)C1=C(C)N(Cc2ccco2)C(=O)/C1=C\c1ccc(N(C)C)cc1 | – | + | – | ·
O=C(NN=C1CCCCc2ccccc21)c1ccccn1 | – | · | · | ·
COc1ccccc1-c1cc(C(=O)N2CC(N3C(=O)C4CC=CCC4C3=O)C2)[nH]n1 (stereo not drawn) | – | · | · | ·
Cc1ccc(S(=O)(=O)Nc2c(S(=O)(=O)c3ccc(C)cc3)c3nc4ccccc4nc3n2CCc2ccccc2)cc1 | – | · | · | ·
CC(=O)Nc1ccc(C=NNc2ccc([N+](=O)[O-])cc2S(=O)(=O)Nc2ccccc2C(=O)O)cc1 | – | – | – | –
O=C(NC1CC1)C1=C[C@H](c2ccc(C(F)(F)F)cc2)C[C@H](OCc2ccc(CO)cc2)O1 | – | 199.4 | – | ·
O=C(Nc1ccc(Cl)c(C(F)(F)F)c1)NC1CC2CCCC(C1)N2Cc1ccccc1 (stereo not drawn) | – | 159 | · | –
COc1ccc(Nc2nc3ccc(OC)cc3s2)cc1 | 38! | – | – | –
CN(c1ccccc1)S(=O)(=O)c1ccc(C(=O)Nc2ccc(O)c(-c3nc4ccccc4s3)c2)cc1 | – | · | · | ·
Cc1ccc2nc3cc([N+](=O)[O-])cc([N+](=O)[O-])c3cc2c1 | – | 354 | – | –
CCOc1ccccc1NC(=O)CSc1ccc(-c2ccccn2)nn1 | 116 | · | · | ·
Cc1ccnc(Nc2ccc(NCCNC(=O)c3ccc(Br)o3)nn2)c1 | 62.0 | · | · | ·
O=C(CSc1nc2c(cnn2-c2cccc(Cl)c2)c(=O)[nH]1)OCc1ccccc1 | – | · | · | ·
CC(C)C1Cc2c(sc3ncnc(NN)c23)CO1 (stereo not drawn) | 45.6 | – | – | –
O=C(NCCOc1ccccc1)NCCC(O)C1CCOCC1 (stereo not drawn) | – | · | · | ·
Cc1cc(C(=O)NCCn2ncc3c(N4CCN(Cc5ccccc5)CC4)ncnc32)no1 | – | · | · | ·
C=CC(=O)Nc1ccc(N(C)c2ccnc(Nc3ccc(N4CCN(C)CC4)cc3)n2)cc1 | 44 | – | – | –
Cc1nc(C(=O)Nc2nc(-c3ccccn3)cs2)c(C(C)C)s1 | 68 | · | · | ·
O=C(Nc1nc(-c2ccccc2)c(C(=O)c2ccccc2)s1)c1ccc(Br)s1 | – | · | · | ·
O=c1cc2c(=O)oc3cc(O)c(O)oc3c2c(O)c1O | – | 54.7 | – | –
COc1ccc(OC)c2sc(N(CCCN3CCOCC3)C(=O)c3ccccc3SC)nc12 | 28 | · | · | ·
O=[N+]([O-])c1ccccc1Nc1ccccc1 | 70 | – | – | –
O=[N+]([O-])c1cccc(NN=Cc2ccc(N3CCOCC3)cc2)c1 | 52.3 | · | · | –
SMILES | PriA SSB inh | MazEF act | Vc quorum ag | Mtb hypoxia rep
CCOC(=O)/C=C/C(=O)Nc1ccc(S(=O)(=O)N2CCC(C)CC2)cc1 | – | · | · | ·
CCOC(=O)C1=C(C)N=c2s/c(=C/c3cccc([N+](=O)[O-])c3O)c(=O)n2C1c1ccc(OC)cc1OC (stereo not drawn) | · | – | – | ·
Cc1cc[n+](C2=C([O-])c3ccccc3C(=O)C2=NS(=O)(=O)c2cccs2)cc1C | – | · | · | ·
COc1ccc(CCCc2nnc(SCC(=O)N/N=C\c3ccc(O)c(OC)c3)o2)cc1C | · | – | – | ·
Cn1c(C(=O)NCc2cccs2)cc2c(=O)n(C)c3ccccc3c21 | – | – | – | ·
CCOC(=O)CSc1nc2cc(OC)ccc2cc1C#N | – | 120 | – | –
O=C(Nc1cccc2ccccc12)N1CC=C(c2ccccc2)CC1 | – | 78 | – | –
N#Cc1ccsc1NC(=O)CSc1nc2sc3c(c2c(=O)n1-c1ccccc1)CCC3 | – | · | · | ·
COC(=O)c1ccc(Cn2cc(C(F)(F)F)cc([N+](=O)[O-])c2=O)cc1 | – | – | + | ·
Clc1ccc(-c2nnc(SCc3nc4ccccc4[nH]3)o2)c(Cl)c1 | – | 70 | – | –
Oc1ccc(CSc2ncccn2)c2cccnc12 | 76.0 | · | · | ·
Cc1cc(NC(=O)c2csc3nc(-c4ccc(F)cc4)cn23)no1 | – | · | · | ·
CC1CCN(c2ccc3c(c2)S(=O)(=O)c2cccc(C(=O)NCc4ccc(F)cc4)c2C3=O)CC1 | – | + | – | –
COc1cc2c(c(OC)c1)C(c1cccc(OC)c1OC)CC(=O)N2 (stereo not drawn) | 115 | – | – | –
CN(Cc1ccccc1)c1oc(COc2ccc(F)cc2)nc1C#N | 64 | · | · | ·
O=C(Nc1ccc2sccc2c1)c1ccc(Br)cc1 | – | · | · | ·
CC(=O)N1CCC(c2nnc(-c3ccco3)s2)CC1 | – | · | · | ·
N#Cc1ccc(Sc2ccccn2)c([N+](=O)[O-])c1 | – | – | – | –
O=C(Cn1ccc2ccccc21)N1CCC(Oc2cnccn2)CC1 | – | · | · | ·
C=CCn1c(-c2cccc(OCC)c2)n[nH]c1=S | – | – | – | –
O=C(Nc1nc2c(s1)COc1ccccc1-2)c1ccc(-c2nc3ccccc3s2)s1 | – | · | · | ·
Fc1ccc(/C=N/N2CCCCC2)c(F)c1 | · | – | – | ·
CCOc1ccc(S(=O)(=O)NCCc2ccc3c(c2)CCCN3C)cc1 | – | · | · | ·
COc1ccc(Cl)cc1S(=O)(=O)Nc1ccc2c(c1)CN(C(=O)c1ccco1)CC2 | – | · | · | ·
COc1ccc2oc(=O)c(-c3csc(Nc4cccc(O)c4)n3)cc2c1 | – | 133 | – | –
SMILES | PriA SSB inh | MazEF act | Vc quorum ag | Mtb hypoxia rep
CC(=O)N1CC(C(=O)Nc2cccc(Br)c2)C1 | – | · | · | ·
Cc1ccc(S(=O)(=O)Nc2c(NC3CCCCC3)c3ccccc3oc2=O)cc1 | – | – | – | –
CCOC(=O)C1=C(C)N=c2sc(=Cc3cccc([N+](=O)[O-])c3O)c(=O)n2C1c1ccc(OC)cc1OC (stereo not drawn) | – | · | · | 41
CN(C)/N=C/c1ccc([N+](=O)[O-])cc1[N+](=O)[O-] | · | – | – | ·
CCCCN(C(=O)CSc1nnc(-c2ccccc2)o1)c1c(N)n(CCC)c(=O)[nH]c1=O | – | – | – | 29.5
Cc1cc(C(=O)Nc2ccc(-c3ccc(=O)n(C)n3)cc2)ccc1[N+](=O)[O-] | – | · | · | ·
Cc1ccccc1N1OC2C(=O)N(c3ccc(F)cc3)C(=O)C2C1c1ccncc1 (stereo not drawn) | – | · | · | ·
O=C(c1cccs1)c1coc2ccc(O)cc12 | – | – | – | –
Oc1cc(Cl)cc2cccnc12 | 84 | · | · | ·
CC1CCC2[C@@H](C)C(=O)OC3O[C@]4(C)CCC1C32OO4 (stereo partly drawn) | – | – | – | 84
Fc1ccc(-n2c(-c3ccccc3)c[nH]c2=S)cc1 | – | · | · | ·
CN(CC(=O)Nc1ccccc1Cl)C(=O)CSc1nc2ccccc2s1 | – | – | – | –
O=C(COC(=O)c1ccccc1NCCO)NCC1CCCCC1 | – | – | – | 31.0
CC(=O)Nc1ccc(N=Cc2nc(-c3ccc(C)cc3)oc2O)cc1 | – | 245.1 | – | –
O=C(OCC(=O)c1ccc(Cl)cc1Cl)c1ccccn1 | – | – | – | 30
O=C(c1ccsc1)N1CCC[C@H](c2nnc(-c3ccsc3)o2)C1 | – | · | · | ·
COc1ccc(S(=O)(=O)CC(=O)Nc2nc3cc(C)cc(C)c3s2)cc1 | – | · | · | ·

Bioassay records deposited in PubChem by several laboratories.
